Shown are actives, neighbours in structure and some others; about 11% of the full set was active somewhere.
Vaccinia Venus: qHTS for Stage-Specific Inhibitors of Vaccinia Orthopoxvirus: Venus Reporter Primary qHTS; AID 720580, 2013; actives 0.46% (n = 330,000); Potency, µM (titrated, usually from 36.5 µM), most hits filed as inhibitors; Vaccinia virus Venus reporter expression, fluorescence; calls by dose curve; tested in A549 cells; note: nearly all actives have a fitted effect of over 30% in size
NS1 function inh: qHTS Assay for Inhibitors of Influenza NS1 Protein Function; actives 0.4% (n = 270,000); AID 2326, 2010; Potency, µM (top dose mostly 46.1 µM); calls by dose curve; note: actives are rising curves; nearly all actives have a fitted effect of over 50% in size
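Recovery from NS1-induced slow growth read by OD600 in budding yeast switched to galactose assay medium (pH 6.0, -URA) at 1:100 dilution. Compound 23 nl per well; the matching strain lacking NS1 serves as control.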
Vaccinia mCherry: qHTS for Stage-Specific Inhibitors of Vaccinia Orthopoxvirus: mCherry Reporter Primary qHTS. Vaccinia virus mCherry reporter infection, fluorescence. Potency, µM (doses to about 36.5 µM), actives largely listed as inhibitors. actives 0.63% (n = 310,000). AID 720579, 2013; calls by dose curve; tested in A549 cells; note: nearly all actives have a fitted effect of over 35% in size
HCV inhibitor: qHTS Assay for Inhibitors of Hepatitis C Virus (HCV) | Potency, µM (titrated, usually from 41.8 µM), usual class: inhibitors | AID 651820, 2012 | Huh7.5.1 HCVcc-Cre infection, luciferase reporter, 44 h | actives 3.4% (n = 340,000)
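Cells (1,000/well) were plated 4 h before compound, then infected with HCVcc-Cre virus (~0.5 moi). After 44 h further culture, infection was read as luciferase luminescence following a 15 min substrate incubation at room temperature.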
Pf growth 48h: Primary qHTS for delayed death inhibitors of the malarial parasite plastid, 48 hour incubation; P. falciparum luciferase growth in erythrocytes, 48 h; Potency, µM (highest dose often 28.7 µM), usual class: inhibitors; actives 5.9% (n = 310,000); AID 504832, 2011
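First compound was added to culture medium, then infected red cells at 0.1% parasitemia and 2% hematocrit (final). After incubation at 37 C under 5% CO2, luciferase detection reagent was dispensed and light output recorded.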
Pf growth 96h: Primary qHTS for delayed death inhibitors of the malarial parasite plastid, 96 hour incubation | Potency, µM (top dose mostly 28.7 µM), actives largely listed as inhibitors | P. falciparum luciferase reporter growth, 96 h | actives 6.9% (n = 320,000) | AID 504834, 2011
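Infected RBCs, 2% Hct / 0.05% parasitemia final; luciferase-reporter P. falciparum; cpd 96 h, 37 C, 5% CO2; luciferase detection reagent; luminescence.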
Numbers stand for hits; 0 = inactive; ? = inconclusive; - = not tested or not shown; [ ] = dose if it differs, or a comment. Unless noted, calls come from the whole dose curve; as a rule, active = well fitted inhibition curve with a large enough effect; inconclusive = small, poorly fitted or top-dose-only effect, or another doubt; inactive = no such curve, though single readings can be large or run the other way.

SMILES	Vaccinia Venus	NS1 function inh	Vaccinia mCherry	HCV inhibitor	Pf growth 48h	Pf growth 96h
COc1cccc(Nc2nc(C(N)Cc3ccccc3)cs2)n1 (stereo not drawn)	0	-	0	-	-	-
N=C1C(c2nc3ccccc3s2)=C(O)CN1C1CCCCC1	-	0	-	0	0	0
CCn1nnc(-c2ccccc2NC(=O)c2cnccn2)n1	0	-	0[1.46 µM]	11µM	-	-
COc1ccc(NC(=O)[C@H](CCS(C)(=O)=O)N2Cc3ccccc3C2=O)c(OC)c1	0	0	?	0	-	9.3µM
CC(=O)n1cc([C@@H]2C=C(C(=O)O)O[C@H](OCc3ccc(CO)cc3)C2)c2ccccc21	0	0	0	0	0	0
Cc1c(/C=N/n2cnnc2)c2ccccc2n1CCOc1ccccc1	0	-	0	?	13µM	?
O=C(NCCOc1ccc(Cl)cc1)c1ccco1	0	0	0	0	0	2.08µM
COc1ccc(CCNC(=O)C2CCN(S(=O)(=O)c3cccc4nsnc34)CC2)cc1OC	0	0	0	0	?	-
Cc1ccc2c(CC(=O)OCc3nc(N)nc(Nc4ccccc4C)n3)coc2c1	-	0	-	0	0	0
CCO[C@H]1OC(C(=O)NCc2nc3ccccc3[nH]2)=C[C@@H](c2ccc(C(F)(F)F)cc2)[C@@H]1CCCO	?	0	0	0	?	1.47µM
CC(C)CCN(C(=O)Cc1ccc(Cl)c(Cl)c1)c1c(N)n(Cc2ccccc2)c(=O)[nH]c1=O	0	-	0	10µM	0	?
Cc1noc(C)c1COc1ccccc1C(=O)N(C)Cc1ccc(C(C)(C)C)cc1	-	-	-	?	12µM	15µM
O=C(c1ccc(S(=O)(=O)N2CCCC2)cc1)N1CCN(c2cccc(Cl)c2)CC1	0	0	0	-	?	?
Cc1cccc(NC(=O)CNCC(=O)Nc2cccc(C)c2C)c1C	-	0	-	0	0	0
CC(=O)c1ccccc1OC(=O)c1ccco1	0	0	0	0	0	0
CSCCC(NC(=O)c1ccccc1Br)C(=O)NNC(=O)C1COc2ccccc2O1 (stereo not drawn)	-	-	-	0	-	-
CCOC(=O)C1CCCN(C(=O)c2ccc(Cl)c(S(=O)(=O)N3CCCCC3)c2)C1 (stereo not drawn)	0	-	0	0	0	?
O=C(NC1CCS(=O)(=O)C1)c1ccc(-c2ccc(Br)cc2)o1 (stereo not drawn)	0	0	0	11.2µM	-	?
Nc1[nH]c2cc([N+](=O)[O-])ccc2c1-c1ccccn1	0	0	?	13µM	?	?
CC1CCCN(C(=O)CN2CCC(c3nc4ccc(Cl)cc4[nH]3)CC2)C1 (stereo not drawn)	-	0	-	?	?	?
CC1=C(C)C(=O)C(CCCCC#CCCCC#CCO)=C(C)C1=O	0	0	0	0[8.37 µM]	13µM	9.3µM
CC(=O)NC(c1cc(Cl)c2cccnc2c1O)C1CC1 (stereo not drawn)	-	-	-	-	4.1µM	13µM
CCCNC(=O)CCC(=O)Nc1ncc(-c2ccc(C)cc2)n1C	-	0	-	0	0	0
N#Cc1c(N)n(C2OC(CO)C(O)C2O)c2ncnc(N)c12 (stereo not drawn)	1µM	-	?	?	-	-
COc1ccc(C(=O)Nc2cccnc2Cl)cc1OC	-	0	-	0	0	0
SMILES	Vaccinia Venus	NS1 function inh	Vaccinia mCherry	HCV inhibitor	Pf growth 48h	Pf growth 96h
COc1cccc(Oc2cn[nH]c2-c2ccc(O)cc2O)c1	0	0	?	?	5.2µM	0
CC(C)OC(=O)/C(=C/c1ccc2c(c1)c1ccccc1n2C)NC(=O)c1ccccc1	0	0	0	?	?	?
Cc1ccc(Nc2nnc(SCC(=O)NC3CCS(=O)(=O)C3)s2)c(C)c1 (stereo not drawn)	0	-	0	0	?	2.6µM
COc1cccc(C(=O)NCC(=O)NNc2ncnc(N)c2[N+](=O)[O-])c1	0	-	0	0	0	0
O=C1c2ccccc2C(Nc2ccccc2)N1c1ccc(Cl)cn1 (stereo not drawn)	0	0	0	0	-	?
COc1ccc2c(c1OC)C(=O)N1N=C(c3ccc(Cl)cc3)CC21 (stereo not drawn)	0	0	0	0	5.9µM	0
CCOC(=O)C(C)Sc1nc2c(c(-c3cccs3)c1C#N)CCC2 (stereo not drawn)	0	0	0	?	?	10µM
COc1ccc(CCNC(=O)CSc2nc3[nH]ncc3c(=O)n2-c2ccccc2Br)cc1OC	0	-	0	?	?	0
Cc1ccc(NC(=O)CN(C)C(=O)c2cccnc2Nc2cccc(C(F)(F)F)c2)cc1	-	0	-	?	?	9.28µM
COc1ccc(OC)c(CCNC(=O)C(C)n2nc(C)c3c(C)n(-c4ccccc4)nc3c2=O)c1 (stereo not drawn)	0	0	0	?	0	11.7µM
CC(=O)N1CCN(S(=O)(=O)c2ccc(S(=O)(=O)NC3CCCCC3)cc2)CC1	0	0	0	?	0	0
CSc1ccccc1NC(=O)N1CCCC(C(=O)c2ccc3c(c2)OCO3)C1 (stereo not drawn)	0	0	0	0	0	?
O=C(CN(CC1CCCO1)C(=O)Cn1nnc(-c2ccc(F)cc2)n1)NC1CCCCC1 (stereo not drawn)	-	0	-	0	-	0
COc1ccc(-c2noc(CCC(=O)N3CCN(c4ccccc4OC)CC3)n2)cc1	0	-	0	?	-	-
CC(=O)N1CCN(C(=O)c2ccc(Cl)c(NC(=O)c3cccs3)c2)CC1	0	-	0	0	0	0
O=C(NCc1ccc(Cl)cc1)c1cc2c(s1)-c1ccccc1SC2	0	-	0	-	-	-
Cc1nn(C)c2c1c(C(F)(F)F)cc(=O)n2CC(=O)N1CCN(c2ccccc2F)CC1	0	-	0	-	-	-
CN(Cc1ccccc1)Cc1ccccc1OC(=O)N(C)C	-	0	-	0	0	0
COc1ccc(C(=O)NCC2(c3ccc(OC)c(OC)c3)CCCC2)c(OC)c1	-	0	-	14.1µM	11.7µM	?
COc1cc(/C=N/NC(=O)c2cc(C3CC3)[nH]n2)cc(OC)c1OC	-	0	-	0	0	0
CCN1/C(=C\C=C(C(C)=O)C(C)=O)Sc2ccccc21	0	-	0	0	0	0
O=C(Nc1ccccc1)c1cc(-n2cnnc2)ccc1Cl	-	0	-	0	0	0
O=C(ONC1=NCCCCC1)c1ccc(Cl)cc1	0	0	-	2.51µM	?	-
CCN(CC)C(=O)COc1ccc(-c2nnc(Nc3ccc(OC)c(C(=O)NC)c3)c3ccccc23)cc1	0[7.34 µM]	0	0[7.34 µM]	0	?	10.4µM
COc1ccc(-n2c(-c3ccccc3)nnc2-c2ccc(Cl)cc2)cc1	0	0	0	0	0	0
O=c1[nH]c2cc3c(cc2cc1CN(Cc1nnnn1CC1CCCO1)C1CCCC1)OCO3 (stereo not drawn)	0	0	0	0	0	10.4µM
Cc1cc(C(=O)N/N=C/c2ccc(Cl)c([N+](=O)[O-])c2)c(C)n1-c1ccc(F)cc1	0	0	?	?	13µM	13µM
COC(=O)c1c(-c2ccc(SC)cc2)sc2ccccc12	0	-	0	0	?	5.86µM
Oc1c(C(Nc2cccnc2)c2ccc(C(F)(F)F)cc2)ccc2cccnc12 (stereo not drawn)	?	-	8.9µM	-	-	-
